Active and inactive are the calls of the source.
How the values were obtained:
[1] = anti-His antibody binders, primary screen, artefact control for SMM control protein annotation, biochemical, small-molecule microarray, 635 nm fluorescence (AID 1128); conditions: anti-His Alexa647 antibody binding, higher = more signal;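 note: score merges feature fluorescence with signal-to-noise for each printed compound spot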
[2] = tested on: Human papillomavirus type 1a E7 protein (residues 1-88); experiment: HPV1a E7 small-molecule binders, primary screen, biochemical, small-molecule microarray, residues 1-88, 635 nm (AID 1129); conditions: small-molecule microarray binding, fluorescence 635 nm; higher = more signal
[3] = biological target: Focal adhesion kinase 1 (Homo sapiens) (UniProt Q05397); experiment: small-molecule microarray binders of FAK, primary screen, biochemical, 635/667 nm fluorescence, BSA, DTT (AID 1130); conditions: PTK2 binding, 635 nm fluorescence, higher = more signal;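 note: composite of spot emission at 667 nm and signal to noise over triplicate slides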
Chain of Focal adhesion kinase 1 (Homo sapiens) (Q05397 whole entry, looked up): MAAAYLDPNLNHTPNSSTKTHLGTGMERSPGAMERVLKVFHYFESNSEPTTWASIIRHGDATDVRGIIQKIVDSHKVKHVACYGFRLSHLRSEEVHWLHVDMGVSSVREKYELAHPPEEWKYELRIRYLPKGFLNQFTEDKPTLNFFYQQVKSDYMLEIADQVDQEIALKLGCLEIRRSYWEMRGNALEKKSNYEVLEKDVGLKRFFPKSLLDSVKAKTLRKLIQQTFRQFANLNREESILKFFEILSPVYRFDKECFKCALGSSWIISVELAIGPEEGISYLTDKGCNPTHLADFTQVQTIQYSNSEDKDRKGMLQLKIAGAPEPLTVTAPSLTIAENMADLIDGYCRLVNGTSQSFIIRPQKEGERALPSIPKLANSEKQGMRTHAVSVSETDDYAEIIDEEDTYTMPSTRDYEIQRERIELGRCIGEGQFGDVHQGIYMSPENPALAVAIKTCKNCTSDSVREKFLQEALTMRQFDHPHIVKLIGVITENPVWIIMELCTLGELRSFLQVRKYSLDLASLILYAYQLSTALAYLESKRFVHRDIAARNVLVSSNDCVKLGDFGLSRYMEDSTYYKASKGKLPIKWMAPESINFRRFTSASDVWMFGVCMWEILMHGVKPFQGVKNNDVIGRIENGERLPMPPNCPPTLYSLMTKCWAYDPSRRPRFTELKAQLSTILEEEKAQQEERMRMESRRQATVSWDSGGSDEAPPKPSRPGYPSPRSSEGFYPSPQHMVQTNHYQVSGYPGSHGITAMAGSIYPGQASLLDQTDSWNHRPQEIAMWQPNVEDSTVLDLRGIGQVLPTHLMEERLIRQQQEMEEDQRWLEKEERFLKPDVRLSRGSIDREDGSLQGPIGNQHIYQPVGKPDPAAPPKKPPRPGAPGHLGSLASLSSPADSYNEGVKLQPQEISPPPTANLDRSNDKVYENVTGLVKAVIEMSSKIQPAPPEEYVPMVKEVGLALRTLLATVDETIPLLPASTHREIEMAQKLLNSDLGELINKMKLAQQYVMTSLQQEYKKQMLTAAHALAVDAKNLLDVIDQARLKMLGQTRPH

[4] = tested on: Fibrinogen (Alexa647-labelled); experiment: fibrinogen binders on compound microarrays, profiling panel, artefact control for SMM control-protein annotation, biochemical, small-molecule microarray, 635/667 nm fluorescence (AID 1131); conditions: fibrinogen-A647 binding fluorescence, higher = more signal;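 note: z-score merges 667 nm fluorescence with per-spot signal-to-noise over triplicate slides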
[5] = biological target: Follistatin (Homo sapiens) (UniProt P19883); experiment: follistatin binders on small-molecule microarrays, primary screen, biochemical, small-molecule microarray, 635/667 nm fluorescence (AID 1132); conditions: FST binding, 635 nm fluorescence, higher = more signal
Chain of Follistatin (Homo sapiens) (P19883 whole entry, looked up): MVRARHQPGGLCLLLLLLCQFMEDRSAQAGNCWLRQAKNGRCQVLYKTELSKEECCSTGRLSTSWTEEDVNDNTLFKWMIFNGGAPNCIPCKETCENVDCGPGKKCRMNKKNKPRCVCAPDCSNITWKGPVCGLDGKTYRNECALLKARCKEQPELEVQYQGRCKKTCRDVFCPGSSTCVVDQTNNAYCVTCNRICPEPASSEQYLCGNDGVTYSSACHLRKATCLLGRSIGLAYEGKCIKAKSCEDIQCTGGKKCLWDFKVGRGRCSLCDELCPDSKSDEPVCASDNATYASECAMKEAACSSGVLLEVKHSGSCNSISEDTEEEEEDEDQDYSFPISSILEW

[6] = biological target: Fibroblast growth factor 2 (Homo sapiens) (UniProt P09038); experiment: FGF2 binders on small-molecule microarrays, primary screen, biochemical, small-molecule microarray, 635/667 nm fluorescence (AID 1133); conditions: small-molecule microarray binding, FGF2, fluorescence 635/667; higher = more signal
Chain of Fibroblast growth factor 2 (Homo sapiens) (P09038 whole entry, looked up): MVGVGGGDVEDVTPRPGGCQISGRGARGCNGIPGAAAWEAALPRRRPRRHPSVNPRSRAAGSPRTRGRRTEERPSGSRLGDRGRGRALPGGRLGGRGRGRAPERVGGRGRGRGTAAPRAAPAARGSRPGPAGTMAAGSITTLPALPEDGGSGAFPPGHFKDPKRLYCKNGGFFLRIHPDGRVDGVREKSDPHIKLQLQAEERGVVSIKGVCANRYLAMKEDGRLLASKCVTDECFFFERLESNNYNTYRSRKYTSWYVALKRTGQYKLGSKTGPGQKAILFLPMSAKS

[7] = mitochondrial membrane potential change in A549 cells, profiling panel, cell-based, JC-1 fluorescence, basal, 24 h, 100 nL (AID 1138); conditions: higher = more signal;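 note: A549 lung adenocarcinoma cells under basal conditions with no added stimulus; test concentration not given here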
Lefty1 = Lefty1 binders on small-molecule microarrays, primary screen, biochemical, small-molecule microarray, 635/667 nm fluorescence (AID 1139); conditions: small-molecule microarray binding, fluorescence 635/667; higher = more signal
[8] = tested on: wheat germ agglutinin (Triticum aestivum), Alexa647-labelled; experiment: wheat germ agglutinin binders on compound microarrays, profiling panel, artefact control for SMM control-protein annotation, biochemical, small-molecule microarray, 635/667 nm fluorescence (AID 1140); conditions: WGA-A647 binding, 635 nm fluorescence, higher = more signal;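 note: score merges 667 nm feature emission with signal to noise over triplicate slides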
[9] = biological target: Luciferin 4-monooxygenase (Photinus pyralis) (UniProt P08659); experiment: firefly luciferase enzyme inhibitors, primary screen, biochemical, luminescence, purified enzyme, 2006 set (AID 1141); conditions: SteadyGlo luminescence, 30 min, higher = more signal, called active from +8 up or from −8 down;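 note: cell-free assay with purified firefly luciferase at 100 ng per well in PBS; test concentration not given here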
Chain of Luciferin 4-monooxygenase (Photinus pyralis) (P08659 whole entry, looked up): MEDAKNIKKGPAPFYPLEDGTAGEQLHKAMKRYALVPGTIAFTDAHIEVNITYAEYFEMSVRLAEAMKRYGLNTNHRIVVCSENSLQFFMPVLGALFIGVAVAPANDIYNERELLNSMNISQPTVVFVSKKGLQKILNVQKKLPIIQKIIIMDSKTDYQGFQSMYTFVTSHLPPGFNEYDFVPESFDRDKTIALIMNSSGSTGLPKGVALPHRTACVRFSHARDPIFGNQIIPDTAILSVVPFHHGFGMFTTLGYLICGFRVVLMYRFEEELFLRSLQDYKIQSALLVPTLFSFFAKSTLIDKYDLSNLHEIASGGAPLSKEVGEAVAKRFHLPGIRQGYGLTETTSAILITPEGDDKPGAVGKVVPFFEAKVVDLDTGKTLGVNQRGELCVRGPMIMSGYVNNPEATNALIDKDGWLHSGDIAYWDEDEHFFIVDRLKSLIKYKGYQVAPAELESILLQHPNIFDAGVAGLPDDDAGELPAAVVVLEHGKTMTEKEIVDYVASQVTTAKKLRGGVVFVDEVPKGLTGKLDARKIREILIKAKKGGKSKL

Compound	composite z-score [1]	composite z-score [2]	composite z-score [3]	composite z-score [4]	composite z-score [5]	composite z-score [6]	z-score [7]	composite z-score (Lefty1)	composite z-score [8]	z-score [9]
CC1=C([C@H](O)CCc2ccccc2)[C@H](CO)[C@@H]2C(=O)N(Cc3ccccc3)C(=O)[C@@H]2C1	0.635	0.0269	0.194	0.962	0.738	0.113	0.901	0.388	0.313	0.215 (inactive)
CCN1C(C)=C(C(=O)OC)[C@@H](c2ccccc2)N2C(=O)[C@](O)(C(=O)OC)[C@@H](c3ccccc3)C(C(=O)c3ccccc3)=C12	0.0774	0.778	0.0079	0.983	0.411	0.411	1.58	0.717	0.593	-1.2 (inactive)
C=CCNC(=O)[C@H]1[C@@H]2C(=O)O[C@@H](c3ccccc3)[C@@H](c3ccccc3)N2[C@@H](c2ccccc2OCCO)[C@]12C(=O)N(C(=O)OCCOC)c1ccc(C#CCNC(N)=O)cc12	1.26	1.17	0.409	0.742	0.776	0.104	0.423	0.629	1.11	-0.963 (inactive)
O=C(N1CCCCC1)[C@@]1(CCS(=O)(=O)c2ccccc2)N=C(c2ccc(OCCCO)cc2)O[C@H]1c1ccccc1	1.9	1.26	0.556	0.328	1.25	-0.0973	0.216	-0.0953	0.0324	-1.32 (inactive)
CCOC(=O)C[C@H]1[C@H](OC(=O)Cc2ccc3c(c2)OCO3)[C@@H](NC(=O)CC(C)C)c2cc(OCCCO)ccc2N1C(=O)c1ccccc1	-0.314	0.157	0.344	0.165	0.45	0.503	1.91	0.492	0.0122	-1.26 (inactive)
C=CCc1cccc([C@@H]2[C@@H](C)CC[C@H]3C(=O)N4[C@H](c5cccc(CC=C)c5)[C@@H](C)CC[C@H]4C(=O)N23)c1	0.22	1.09	0.19	0.991	1.28	0.704	3.36	0.644	0.846	-0.744 (inactive)
COc1ccc([Si](C)(C)[C@H]2[C@H](CCO)O[C@@]3(C(=O)N(Cc4ccc(N5CCCCC5=O)cc4)c4ccccc43)[C@@H]2C)cc1	1.91	1.1	0.0098	0.903	1.3	0.753	1.33	1.36	1.14	-1.39 (inactive)
COC(=O)Cn1c(C(=O)N2CCCC2)cc2c1C[C@H]1CN(C(=O)c3ccccc3)[C@@](Cc3ccccc3)(C(=O)OC)[C@@H]21	1.64	0.684	0.714	1.01	0.0488	-0.684	0.367	0.142	1.43	0.659 (inactive)
O=C1O[C@H](c2ccccc2)[C@H](c2ccccc2)N2[C@H]1[C@@H](C(=O)NC[C@H](O)c1ccccc1)[C@]1(C(=O)Nc3ccc(C#CC4(O)CCCCCC4)cc31)[C@H]2c1ccc(OCCO)cc1	2.52	1.2	0.285	0.641	1.06	1.04	-1.2	-0.0254	0.959	-1.23 (inactive)
COc1cc([C@@H]2N[C@H](C(=O)O)Cc3c2[nH]c2ccccc32)cc(OC)c1OC	0.386	0.431	0.161	0.514	0.275	0.254	0.559	0.531	0.373	-0.538 (inactive)
O=C1c2ccccc2[C@@]2(Cc3ccccc3N(CC(F)(F)F)C2=O)[C@H](c2ccc(CO)cc2)N1C1CCCCC1	-0.194	-0.07	-0.103	-0.243	1.06	1.06	0.835	0.531	-0.643	-0.637 (inactive)
O=C(NCC(O)CO)[C@]1(Cc2ccccc2)N=C(c2ccc(OCCCO)cc2)O[C@@H]1c1ccccc1 (stereo not given in full)	0.713	0.98	0.774	0.601	0.585	-0.836	0.571	-1.42	1.27	-1.37 (inactive)
C=CC[C@@]12N=C(c3ccc(OCCCO)cc3)O[C@@H]1c1ccccc1CN(Cc1ccccc1)C2=O	2.93	1.18	1.05	0.639	1.33	0.761	-0.309	0.239	0.65	-1.79 (inactive)
O=C(CS)NCCCCCNC(=O)[C@H]1C[C@H]2C(=O)N3CCC[C@H]3C(=O)N2[C@H]1c1ccc(O)cc1	0.215	-1.25	-0.384	-0.743	0.927	0.917	1.54	-0.0421	-1.68	-1.75 (inactive)
Cc1ccc(S[C@]2(C(=O)NC(C)C)CC(=O)N(C3Cc4ccccc4C3)[C@@H]2c2ccc(CO)cc2)cc1	2.13	0.627	0.447	0.686	0.34	-0.438	0.186	0.123	0.923	0.187 (inactive)
CO[C@H]1COC(=O)[C@@H](Cc2ccccc2)NC(=O)[C@@H](C)COC(=O)CC=C[C@@H]1C	-0.28	-0.0865	-0.112	-0.277	1.24	1.01	1.3	1.01	-0.744	-1.16 (inactive)
[N-]=[N+]=NCc1ccccc1C[C@@]1(C(=O)N2CCOCC2)N=C(c2ccc(OCCCO)cc2)O[C@@H]1c1ccccc1N=[N+]=[N-]	1.8	1.22	0.662	0.9	1.12	0.267	1.4	-0.123	1.37	-8.34 (active)
COCCOC(=O)N1C(=O)[C@@]2(c3cc(C#CCNC(N)=O)ccc31)[C@H](c1ccc(OCCO)cc1)N1[C@H](c3ccccc3)[C@H](c3ccccc3)OC(=O)[C@H]1[C@@H]2C(=O)Nc1nc2ccccc2s1	0.0799	-0.393	0.0616	0.398	1.28	0.779	-2.32	0.83	0.755	-3.42 (inactive)
CO[C@H]1COC(=O)[C@@H](OCc2ccccc2)C=C[C@H](C)[C@@H](OC)COC(=O)[C@H](OCc2ccccc2)C=C[C@@H]1C	-0.12	-0.0882	0.104	-0.305	0.266	0.552	1.99	0.67	-0.244	-1.99 (inactive)
CO[C@@H]1COC(=O)[C@H](COCc2ccccc2)NC(=O)CC=C[C@@H](C)[C@H](OC)COC(=O)[C@H](COCc2ccccc2)NC(=O)CC=C[C@H]1C	-0.156	-0.47	-0.0624	-0.201	0.59	0.622	0.952	0.886	-0.915	-0.901 (inactive)
COCCCNC(=O)[C@@]1(Sc2ccc(C)cc2)CC(=O)N(Cc2cc(C(F)(F)F)cc(C(F)(F)F)c2)[C@@H]1c1ccc(CO)cc1I	-0.21	-1.1	0.144	-1.86	-0.993	-0.511	0.915	-1.66	-1.1	-0.503 (inactive)
CC/C=C/C(=O)N(C[C@@H]1CCCO1)[C@@H]1CC(C(=O)NCCO)=C[C@H](Oc2c(I)cc(CO)cc2OC)[C@H]1O	0.224	0.164	0.303	0.217	-0.227	-0.273	1.91	0.0903	0.701	-1.47 (inactive)
C[C@H]1NC(=O)[C@@H](C)NC(=O)[C@@]23C(=O)N[C@@H](Cc4ccccc4)C2[C@H](C)[C@@]2(C)O[C@H]2C3/C=C/C/C=C\CNC1=O (stereo not given in full)	-0.759	-1.84	-0.801	-0.388	0.117	0.0213	1.07	-0.0767	0.0969	-0.919 (inactive)
CC(C)C[C@@H]1NC(=O)[C@H]2C[C@@H](C(=O)NCCCCCC[N+](C)(C)C)[C@@H](c3ccc(O)cc3)N2C1=O	2.28	-0.194	-0.188	-1.44	1.16	0.839	-0.603	0.467	0.952	0.779 (inactive)
C#C[C@H](O[Si](C#Cc1ccccc1)(C(C)C)C(C)C)c1ccccc1	0.126	-0.581	-0.515	-0.664	-0.89	-0.487	-1.47	-0.126	-0.242	0.645 (inactive)
O=C(NCc1ccccc1)c1ccc(Br)cc1[N+](=O)[O-]	-0.26	0.292	-0.1	-0.0828	0.405	0.465	0.543	0.505	0.352	-0.941 (inactive)
CCCCCCc1nc(-c2cc(C)c(OC)c(C)c2)cc2c1[Si](C(C)C)(C(C)C)O[C@H]2c1ccccc1	-0.36	-0.341	-0.272	-0.399	0.0128	-0.683	-0.705	-0.0906	-0.372	0.844 (inactive)
CC[C@H]1C2=C3C(CC[C@H]4C(OC)OC[C@](C)([C@@H]34)N(C(=O)OC(C)(C)C)C2)C(CO)C1CO (stereo not given in full)	2.26	1.18	1.47	0.43	0.579	-0.468	1.16	-0.181	1.06	0.16 (inactive)
CN(C)CCCC[C@@H]1NC(=O)[C@@H]2C[C@H](C(=O)NCCCCCNC(=O)CS)[C@H](c3ccc(O)cc3)N2C1=O	1.12	1.19	-0.0662	0.946	1.52	1.65	1.3	1.65	1.23	-1.11 (inactive)

Source: PubChem BioAssay
